Pf growth 96h: P. falciparum growth inhibition at 96 hours; P. falciparum luciferase reporter growth, 96 h; Potency, µM (series often up to 28.7 µM), inactives show at the highest dose activity change, negative = inhibition, actives largely listed as inhibitors; 6.9% of 320,000 active; also: potency is read from the fitted curve at half-maximal effect; % is scaled to controls: 0 for no effect and ±100 for the full control effect
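P. falciparum expressing integrated firefly luciferase, in erythrocytes at 2% hematocrit, 0.05% parasitemia, incubated with compounds 96 h at 37 C, 5% CO2. Growth inhibition read as loss of luminescence; two-generation exposure targets delayed-death apicoplast inhibitors.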
Shiga toxin inh: inhibitors of Shiga toxin in Vero cells | Vero cells, Shiga toxin protein synthesis inhibition reporter | inhibition, % at 38.7 µM | 9.2% of 290,000 active | AID 2315; in the data active = inhibition mostly above about 28%, no sharp cut-off; inactive = mostly below about 43%; also: 0% is about no effect
CHX counter: counter-screen for Shiga toxin inhibitors: cycloheximide protein synthesis inhibition; cell reporter, cycloheximide protein synthesis inhibition counterscreen; 12% of 300,000 active; max response, %; in the data active = max response mostly above about 13%, no sharp cut-off; inactive = mostly below about 14%; also: read at 38.3 µM for the half of the compounds with a filed dose; 0% is about no effect
HCV inh: HCV inhibition | Huh7.5.1 HCVcc-Cre infection, luciferase reporter, 44 h | Potency, µM (doses to about 41.8 µM), inactives show top-dose activity change, negative = inhibition, actives largely listed as inhibitors | 3.4% of 340,000 active; also: potency is read from the fitted curve at half-maximal effect; % is scaled to controls: 0 for no effect and ±100 for the full control effect
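Luciferase read-out (15 sec integration) after a 15 min room-temperature substrate step quantifies HCVcc-Cre infection. Cells, 1,000 per well, had compound added 4 h post-plating, then virus at ~0.5 moi, and were cultured 44 h.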
Pf growth 48h: inhibits P. falciparum growth in the first generation, 48 h. P. falciparum luciferase growth in erythrocytes, 48 h. Potency, µM (titrated, usually from 28.7 µM), for inactives: at the top dose activity change, negative = inhibition, actives largely listed as inhibitors. 5.9% of 310,000 active; also: potency is read from the fitted curve at half-maximal effect; % is scaled to controls: 0 for no effect and ±100 for the full control effect
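A one-generation exposure of luciferase-tagged malaria parasites in RPMI 1640/Albumax erythrocyte culture, 37 C and 5% CO2. Inhibition is inferred from decreased luminescence after adding detection reagent.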
HCMV inh: blocks human cytomegalovirus replication | HFF cells, HCMV-luciferase reporter, 72 h; stronger effect = lower value | activity change, negative = inhibition, % at 57.5 µM | 4.5% of 410,000 active | AID 1259415; in the data active = activity change below about -60%; inconclusive = no clear call, values can overlap the other calls; inactive = above about -39%; also: % is scaled to controls: 0 for no effect and ±100 for the full control effect
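Two compound doses tested in HFFs infected with HCMV-luciferase, MOI 1 PFU/cell, 72 h at 37C. Lysate luminescence read with OneGlo; data normalized against buffer-only and 10uM Salinomycin inhibitor controls.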
An asterisk follows results filed as active; ? = inconclusive; . = no result shown. Compounds with a hit are over-represented: about 21% of the library has one in this group of screens. Unless noted, calls follow the shape of the dose curve; as a rule, active = well fitted inhibition curve with a large enough effect; inconclusive = small, poorly fitted or top-dose-only effect, or another doubt; inactive = no such curve, though single readings can be large or run the other way.

SMILES	Pf growth 96h	Shiga toxin inh	CHX counter	HCV inh	Pf growth 48h	HCMV inh
COc1ccc2[nH]c(C(=O)N/N=C/c3ccc(OC)c(O)c3)cc2c1	?	20.4	12.0	-13.9%	?	-74.0*
CC(=O)Nc1ccccc1-c1cccc2nccn12	.	.	.	.	.	-9.8
CCC(CC)CN1CCC(CN2C(=S)NC[C@@H]2Cc2ccccc2)CC1	.	.	.	.	.	-4.4
Cc1nnc(N2CCN(c3cccc(Cl)c3)CC2)c2c1nnn2Cc1ccc(F)cc1	.	.	.	.	.	12.2
CCC(Cc1ccccc1)NC(=O)c1cc(S(=O)(=O)N2CCCCC2)c[nH]1 (stereo unspecified)	2.94µM*	-8.4	1.5	-6.5%	-19.1%	-36.3
COc1ccc2oc(C(=O)NCCc3ccccc3)c(C)c2c1	-58.9%	.	.	5.8%	-31.6%	-18.6
Cc1cc(NC(=O)C(C)SCC(=O)Nc2cc(C(F)(F)F)ccc2N2CCOCC2)no1 (stereo unspecified)	?	.	.	?	-7.9%	-1.8
c1ccc2[nH]c3cc4ncnc4cc3nc2c1	8.6%	35.8*	27.6*	-21.3%	62.3%	-87.5*
O=C(NCc1ccc(F)cc1)c1cnccn1	41.0%	18.8	10.5*	0.4%	29.6%	56.3
CNC(=O)c1ccsc1NC(=O)CS(=O)(=O)c1ccc(F)cc1	.	.	.	.	.	-32.3
Cc1ccccc1OCCc1c(C)[nH]c(=S)[nH]c1=O	44.3%	-9.3	-6.0	-24.9%	-4.0%	-63.9*
CCc1ccc(-c2nc(SCC(=O)N(C)C3CCS(=O)(=O)C3)n[nH]2)cc1 (stereo unspecified)	12.1%	.	.	-5.0%	28.6%	39.7
O=C(Nc1cccc(-c2ccc(N3CCOCC3)nn2)c1)c1ccccc1	37.4%	.	.	?	73.3%	7.6
Cc1sc2ncnc(N3CCC(C(=O)Nc4ccc(Br)cc4Br)CC3)c2c1C	?	.	.	?	?	-16.4
Cc1cc(C(=O)CN2C(=O)c3ccccc3C2=O)c(C)n1Cc1cccs1	6.5%	12.5	25.9*	-17.8%	69.2%	-27.3
COc1ccc(C(=O)c2oc3ccccc3c2NC(=O)COc2ccc(C)cc2)cc1	.	.	.	.	.	-15.2
CCN(CC(=O)Nc1ccccc1C(F)(F)F)C(=O)c1cccc(N2C(=O)CCC2=O)c1	1.7%	.	.	4.1%	-10.3%	?
O=C(c1ccc(Cn2c(=S)[nH]c3ccc(N4CCOCC4)cc3c2=O)cc1)N1CCN(c2ccc(F)cc2)CC1	?	88.0*	36.9*	?	?	-12.7
COc1ccc(-c2csc(NC(=O)Cn3nc(C)cc3C)n2)cc1	.	-12.5	-1.5	-27.5%	12.1%	-28.8
Cc1nc(NC(=O)CSc2ccccc2N)sc1C	72.5%	13.8	25.1*	?	28.0%	36.8
CCOC(=O)C1CCN(c2ccc(-c3cccs3)nn2)CC1	46.9%	98.7*	36.7*	16.5%	25.3%	-23.3
CCSc1ncc(Cl)c(C(=O)Nc2ccc(S(N)(=O)=O)cc2)n1	9.28µM*	-3.9	-2.8	11.1%	5.1%	-85.3*
CCOc1ccccc1NC(=O)CSc1nnc(CNC(=O)COc2ccc(Cl)cc2)o1	10.4µM*	46.4	-3.1	-1.8%	6.1%	-14.2
CCC(C)n1c(=O)c(C(=O)Nc2ccccc2S(N)(=O)=O)c(O)c2ccccc21 (stereo unspecified)	9.28µM*	8.4	0.9	?	1.7%	-25.2
O=C(N/N=C/c1cccnc1)c1cccc(F)c1	?	23.0*	19.9*	9.3%	25.6%	27.2
O=C(Cn1c(=O)oc2cc(S(=O)(=O)NC3CCCC3)ccc21)Nc1ccc(F)c(F)c1	.	.	.	.	.	0.9
